Screening results: PubChem, several laboratories
Compounds with a hit are over-represented: about 1.3% of the library has one in this group of screens.
FadD28 binding = blocks FadD28 binding to the bisubstrate probe | 0.22% of 360,000 active | fluorescence polarization | inhibition, % at 12.5 µM | AID 588549; in the data active means inhibition above about 8.5%, passing the limit was not always enough; inconclusive means no clear call, values can overlap the other calls
BJeLR lethal = kills HRASV12-expressing BJeLR cells; BJeLR (HRASV12) viability, CellTiter-Glo ATP luminescence, 48 h; inhibition, % (concentration not given with the values); 0.17% of 300,000 active; AID 1554; in the data active means inhibition above about 50%; inconclusive means no clear call, values can overlap the other calls
Rv3671c inh = inhibits the M. tuberculosis serine protease Rv3671c. 0.048% of 320,000 active. inhibition, % at 5.96 µM. P9WHR9; in the data active means inhibition above about 38%;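 further: extracellular domain of Rv3671c used as enzyme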
PrP UTR inh = suppresses PrP 5' UTR mRNA reporter expression; cell-based PrP 5' UTR mRNA reporter, plate reader; 0.35% of 340,000 active; inhibition, % (concentration not given with the values); in the data active means inhibition above about 52%
UGM FP inh = inhibitors of M. tuberculosis UDP-galactopyranose mutase | AID 504406 | P9WIQ1 | purified UGM, fluorescence polarization probe displacement | inhibition, % at 10 µM | 0.06% of 320,000 active; in the data active means inhibition above about 10%, passing the limit was not always enough; inconclusive means no clear call, values can overlap the other calls
RecA splice inh = inhibitors of M. tuberculosis RecA intein splicing | P9WHJ3 | cell-free RecA intein splicing, fluorescence | inhibition, % (test concentration not listed) | 0.75% of 290,000 active | AID 2221; in the data active means inhibition above about 30%; inconclusive means no clear call, values can overlap the other calls
Target sequence (P9WHJ3 whole entry, looked up, canonical isoform): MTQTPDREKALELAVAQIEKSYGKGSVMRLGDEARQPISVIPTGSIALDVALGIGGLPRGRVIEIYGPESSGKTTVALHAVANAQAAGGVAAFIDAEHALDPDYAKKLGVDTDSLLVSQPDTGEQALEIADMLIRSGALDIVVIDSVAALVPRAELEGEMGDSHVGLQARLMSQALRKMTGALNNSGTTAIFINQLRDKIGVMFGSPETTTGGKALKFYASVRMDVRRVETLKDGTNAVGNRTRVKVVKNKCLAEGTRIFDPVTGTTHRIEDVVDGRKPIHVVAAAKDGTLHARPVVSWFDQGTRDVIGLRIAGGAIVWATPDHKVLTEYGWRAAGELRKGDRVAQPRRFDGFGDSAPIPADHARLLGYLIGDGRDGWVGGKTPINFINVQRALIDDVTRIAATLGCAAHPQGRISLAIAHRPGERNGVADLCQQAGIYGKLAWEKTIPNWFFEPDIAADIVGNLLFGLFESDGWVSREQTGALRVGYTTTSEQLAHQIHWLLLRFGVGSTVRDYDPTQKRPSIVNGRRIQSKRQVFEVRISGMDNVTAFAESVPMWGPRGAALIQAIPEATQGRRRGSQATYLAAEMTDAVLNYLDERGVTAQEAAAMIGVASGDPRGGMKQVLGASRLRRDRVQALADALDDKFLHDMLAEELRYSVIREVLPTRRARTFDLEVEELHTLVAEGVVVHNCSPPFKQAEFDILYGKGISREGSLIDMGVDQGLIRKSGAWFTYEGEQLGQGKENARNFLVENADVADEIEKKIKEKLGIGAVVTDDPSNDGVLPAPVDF
PrP UTR cherry = prion 5' UTR mRNA inhibition, cherry-pick retest; inhibition, % at 2.5 µM; 48% of 1,100 active; shares compounds with PrP UTR inh; cell-based prion protein 5' UTR reporter, plate reader; AID 504592; in the data active means inhibition above about 54%; inconclusive means no clear call, values can overlap the other calls
A number is an active result; 0 = inactive; ? = inconclusive; - = no result given.

SMILES | FadD28 binding | BJeLR lethal | Rv3671c inh | PrP UTR inh | UGM FP inh | RecA splice inh | PrP UTR cherry
Cc1cccc(C(=O)OCC(=O)NCc2ccc3c(c2)OCO3)c1C | 0 | - | 0 | 0 | 0 | - | -
CCCCCN1C=CC(=C2C(=O)c3ccccc3C2=O)C=C1 | 0 | 51 | 0 | 89 | 0 | 0 | 89
O=C1NC(Cc2ccccc2)C(=O)N1Cc1cc([N+](=O)[O-])cc2c1OCOC2 (configuration not stated) | 0 | 0 | 0 | 71 | 0 | 0 | 0
Cc1ccccc1N1C(=O)C(Cl)=C(N2CCN(c3ccccc3)CC2)C1=O | 0 | 0 | 0 | 0 | 0 | 0 | -
Cc1ccc2c(c1)C(=O)c1c(C(=O)O)cccc1-2 | 0 | 0 | 0 | 78 | 0 | 0 | 0
O=C1CCCCC1Sc1nnc(-c2ccc3c(c2)OCO3)o1 (configuration not stated) | 0 | 0 | 0 | 55 | 0 | 0 | ?
CCN(CC)c1ccc(C(=C2C=CC(=[N+](CC)CC)C=C2)c2ccccc2)cc1 | 0 | - | - | 56 | - | - | 88
O=C(C[n+]1ccccc1)N/N=C/c1c(F)cccc1Cl | 0 | 0 | 0 | 59 | 0 | 0 | 0
Cc1c(NS(=O)(=O)c2ccc(C(=O)NCc3ccccc3)cc2)c(=O)n(-c2ccccc2)n1C | 0 | 0 | 0 | 56 | 0 | 0 | 0
COc1cc(C(c2c(C)n(C)n(-c3ccccc3)c2=O)c2c(C)n(C)n(-c3ccccc3)c2=O)cc(Br)c1O | 0 | 0 | 0 | 0 | 0 | 0 | -
Nc1ccccc1C#CC(=O)c1ccccc1 | 0 | 0 | 0 | 0 | 0 | 0 | -
CCCCNC(=O)C1c2cc(OC)c(OC)cc2C(=O)N(C)C1c1cccs1 (configuration not stated) | 0 | 0 | 0 | 81 | 0 | 0 | 0
COc1cccc(/C=C2\Oc3cc(OCC(=O)N4CCC[C@H]4C(=O)O)ccc3C2=O)c1 | 0 | 0 | 0 | 0 | 0 | 0 | -
CCN(CC)c1ccc(C(=C2C=CC(=[N+](CC)CC)C=C2)c2ccc(N(CC)CC)cc2)cc1 | 0 | - | - | 52 | - | - | ?
O=C(/C=C/c1ccccc1)NC(NC(=S)Nc1cccc(O)c1)C(Cl)(Cl)Cl (configuration not stated) | 0 | 0 | 0 | 0 | 0 | 0 | -
COC(=O)C1C(O)=C(C=Nc2ccc3ccccc3c2)C(=O)CC1(C)C (configuration not stated) | 0 | 0 | 0 | 80 | 0 | 0 | 0
COc1cc(C2c3cc4c(cc3OC(NNC(N)=O)C2C)OCO4)cc(OC)c1OC (configuration not stated) | 0 | - | - | 52 | - | - | 87
COc1ccc(Cl)c(-c2cc(C(=O)Nc3ccc(F)cc3)[nH]n2)c1 | 0 | - | - | - | - | - | -
Cc1ccc(NC(=O)CN2C(=O)N/C(=C/c3ccco3)C2=O)cc1 | 0 | 0 | 0 | 0 | 0 | 0 | -
CCOC(=O)Cc1csc(N/N=C/c2ccc(Cl)cc2)n1 | 0 | 0 | 0 | 66 | 0 | 0 | 0
COc1ccc(S(=O)(=O)NCC(c2cccnc2)N2CCN(c3ccc(F)cc3)CC2)cc1C (configuration not stated) | 0 | 0 | - | 52 | - | 0 | 0
CC12CCC(C(=O)N(c3nccs3)C1=O)C2(C)C (configuration not stated) | 0 | - | - | 0 | - | - | -
CCCCn1c(SCC(=O)NCc2ccco2)nc2ccccc2c1=O | 0 | 0 | 0 | 0 | 0 | 0 | -
Cc1cc2nc(/C=C/c3cccnc3)[nH]c2cc1C | 0 | 53 | - | 66 | 0 | 0 | 84
c1ccc(CN(CCN2CCOCC2)Cc2ccccc2)cc1 | 0 | - | - | 0 | - | - | -
SMILES | FadD28 binding | BJeLR lethal | Rv3671c inh | PrP UTR inh | UGM FP inh | RecA splice inh | PrP UTR cherry
CSC(=Nc1ccccc1)N=C(SCc1ccccc1)N(C)C | 0 | - | - | 74 | - | - | 0
CCOC(=O)c1c(CSC(=N)N)n(-c2ccc(Br)cc2)c2cc(Br)c(OC(C)=O)cc12 | 0 | - | - | 0 | - | - | -
Cn1c2ccccc2c(=O)c2cc(C#CC3(O)CCCCC3)ccc21 | 0 | 0 | 0 | 65 | 0 | 0 | 0
CCc1c2c(nc3ccc(OC(=O)N4CCC(N5CCCCC5)CC4)cc13)-c1cc3c(c(=O)n1C2)COC(=O)[C@]3(O)CC | 0 | 56 | 0 | 65 | 0 | 0 | 74
O=c1c(Cl)c(N2CCCCC2)cnn1-c1nc2ccccc2[nH]1 | 0 | 0 | 0 | 75 | 0 | 0 | 69
COc1ccc(-c2ccc(C3C(C#N)=C(N)Oc4n[nH]c(C)c43)o2)cc1 (configuration not stated) | 0 | 0 | 0 | 0 | 0 | - | -
O=C(C[n+]1ccccc1)N/N=C/c1ccccc1F | 0 | 0 | 0 | 0 | 0 | 0 | -
CN=c1scc(-c2cccs2)n1/N=C/c1ccccc1O | 0 | 0 | 0 | 94 | 0 | 0 | 90
O=C(Nc1ccc2nc(-c3ccccc3)[nH]c2c1)c1ccco1 | 0 | 0 | 0 | 0 | 0 | 0 | -
Cc1cc(C)nc(Sc2ncnc(N)c2[N+](=O)[O-])n1 | 0 | 0 | 0 | 56 | 0 | 0 | 0
CC(=O)c1cnc(N(C)C)s1 | 0 | 0 | 0 | 0 | 0 | 0 | -
O=C(O)c1cccc(N/N=C/c2cccs2)c1 | 0 | 0 | 0 | 65 | 0 | 0 | 63
Cc1sc2ncnc(N3CCC(C(=O)Nc4sc5c(c4C(N)=O)CCC(C)C5)CC3)c2c1C (configuration not stated) | 0 | - | 0 | 0 | 0 | - | -
CCCN1C(=O)/C(=C/c2ccc(C)s2)SC1=Nc1ccc(OC)cc1 | 0 | 0 | 0 | 0 | 0 | 0 | -
CSc1nc(Cl)c(Br)c(Nc2c[nH]c(=O)[nH]c2=O)n1 | - | - | - | 0 | - | - | -
O=C(c1ccc2c(c1)OCO2)N1CCC2(CC1)Oc1ccc(Cl)cc1C(=O)C21CC(c2cccnc2)=NO1 (configuration not stated) | 0 | 0 | 0 | 53 | 0 | 0 | 0
O=C(NCc1cccnc1)c1ccccc1Br | 0 | 0 | 0 | 77 | 0 | 0 | 0
CCN(CC)CCNC(=O)C(Cl)=C1C(Cl)=C(Cl)C(Cl)=C1Cl | 0 | - | - | 0 | - | - | -
O=C(Cn1nnc(-c2ccccc2)c1COc1ccc2ccccc2c1)NCC1CC1 | 0 | - | - | - | - | - | -
CC[C@@]1(O)C(=O)OCc2c1cc1n(c2=O)Cc2cc3c(NC(=O)CN)cccc3nc2-1 | 0 | 93 | 0 | 85 | 0 | 0 | 70
Nc1ncnc2nn(C3OC(CO)C(O)C3O)nc12 (configuration not stated) | 0 | - | - | - | - | - | -
CC(=O)OCC(=O)Nc1ccccc1C | 0 | 0 | 0 | 76 | 0 | 0 | 0
CN(C)CCN1C(=O)c2cccc3cc([N+](=O)[O-])cc(c23)C1=O | 0 | - | - | 66 | - | - | 84
CCOC(=O)C1(Cc2ccccc2)CCCCCC1=O (configuration not stated) | 0 | - | - | 55 | - | - | 0
